# An excerpt weighted towards active compounds, which were near 1.4% of everything screened.
# GLD-1 RNA inh = GLD-1/TGE RNA complex disruptors, primary screen, biochemical, fluorescence polarization | Female germline-specific tumor suppressor gld-1 (Caenorhabditis elegans), Q17339 | purified GLD-1 + fluorescein TGE RNA | inhibition, % at 5.96 µM | 0.44% of 320,000 active;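 active = percent inhibition above a per-plate cutoff, the plate mean of test compounds plus 3 SD, cut at about 30% in these data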;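 note: 0% = DMSO wells with GLD-1 and probe and 100% = wells lacking GLD-1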
# E coli Lon inh = inhibitors of E. coli Lon protease, primary screen, biochemical, fluorescence polarization; P0A9M0; purified E. coli Lon protease; inhibition, % at 7.94 µM; 0.42% of 360,000 active; in the data active = inhibition above about 13%, passing the limit was not always enough;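 note: 0% = enzyme with probe and DMSO and 100% = no enzyme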
# MEX-5 binding = MEX-5 zinc finger RNA-binding disruptors – biochemical, C. elegans, fluorescence polarization, MLPCN library, primary screen. Zinc finger protein mex-5 (Caenorhabditis elegans), Q9XUB2. MEX-5/FITC-TCR2 RNA binding; active compounds read low. activity score (negative = inhibition of binding), % at 10 µM. 0.38% of 300,000 active. AID 1832, 2009;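 active = inhibition past about -25% in most replicates, and total fluorescence under double the plate's negative control median, limit read from the data; inconclusive = replicates evenly split on the limit, or fluorescence at least double controls; inactive = too little inhibition in most replicates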;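 note: 0% = DMSO and -100% = 5 µM competing unlabeled TCR2 RNA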
# Bcl-xL primary = inhibitors of human Bcl-xL, primary screen, biochemical, fluorescence polarization, HTS | GST-Bcl-xL / FITC-Bim BH3 peptide fluorescence polarization | 0.7% of 320,000 active | inhibition, % at 10.9 µM | Bcl-2-like protein 1 (Homo sapiens), Q07817;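 active = inhibition above the mean of all tested compounds plus 3 SD, cutoff set per campaign, cut at about 30% in these data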;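 note: 0% = DMSO wells and 100% = unlabeled Bim-BH3 peptide competitor; inhibitors lower millipolarization by displacing the labeled peptide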
# Target sequence (Q07817 whole entry, looked up): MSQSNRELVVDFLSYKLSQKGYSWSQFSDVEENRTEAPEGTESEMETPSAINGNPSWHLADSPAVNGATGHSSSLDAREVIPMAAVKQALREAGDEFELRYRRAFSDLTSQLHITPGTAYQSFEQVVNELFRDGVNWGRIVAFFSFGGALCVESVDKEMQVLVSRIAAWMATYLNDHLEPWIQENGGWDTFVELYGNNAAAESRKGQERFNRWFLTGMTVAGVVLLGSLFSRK
# EBV gp42 block = Epstein-Barr virus gp42 inhibitors, primary screen, biochemical, uHTS, fluorescence polarization; Fluorescence polarization binding assay, mP read-out; inhibition, % (tested at 21.74 µM); 0.42% of 220,000 active; in the data active = inhibition above about 50%
# Target sequence (Q1HVG2 whole entry, looked up): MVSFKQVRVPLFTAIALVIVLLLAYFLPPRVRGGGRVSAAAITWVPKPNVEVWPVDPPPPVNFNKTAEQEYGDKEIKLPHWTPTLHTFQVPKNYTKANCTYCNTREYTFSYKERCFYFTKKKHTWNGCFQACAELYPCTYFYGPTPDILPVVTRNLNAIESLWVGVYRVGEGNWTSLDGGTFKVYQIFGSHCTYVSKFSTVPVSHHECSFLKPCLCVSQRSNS
# MCL1 BIM primary = inhibitors of MCL1 binding to BIM-BH3, primary screen, biochemical, fluorescence polarization; inhibition, % at 10.9 µM; AID 2057, 2009; Induced myeloid leukemia cell differentiation protein Mcl-1 (Homo sapiens), Q07820; 0.68% of 320,000 active; GST-MCL1 / FITC-Bim-BH3 fluorescence polarization;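 active = inhibition above the mean inhibition of all tested compounds plus 3 SD, set per campaign, cut at about 40% in these data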;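 note: 0% = DMSO wells and 100% = unlabeled Bim-BH3 peptide control; higher means more loss of mP so more displacement of Bim peptide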
# Bcl-xL conf = Bcl-xL inhibitors blocking Bim BH3 binding, confirmation, counter-screen for MCL1 inhibitor project, biochemical, fluorescence polarization | shares compounds with MCL1 BIM primary | inhibition, % at 10.9 µM | GST-Bcl-xL / FITC-Bim BH3 peptide FP binding | 54% of 1,700 active;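 active = inhibition above a cutoff equal to the mean inhibition of all tested compounds plus 3 SD, cut at about 30% in these data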;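 note: 0% = DMSO wells and 100% = unlabeled Bim BH3 control peptide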
# MCL1 BIM confirm = inhibitors of MCL1 binding to BIM-BH3, confirmation, biochemical, fluorescence polarization, triplicate; 61% of 1,700 active; inhibition, % at 10.9 µM; shares compounds with MCL1 BIM primary; GST-MCL1 / FITC-Bim-BH3 fluorescence polarization;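 active = inhibition above the average of all tested compounds plus 3 SD, cut at about 40% in these data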;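 note: 0% = DMSO wells and 100% = unlabeled Bim-BH3 control peptide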
# An asterisk follows results filed as active; ? = inconclusive; . = no result shown; + = active, no number.
SMILES,GLD-1 RNA inh,E coli Lon inh,MEX-5 binding,Bcl-xL primary,EBV gp42 block,MCL1 BIM primary,Bcl-xL conf,MCL1 BIM confirm
COc1cccc2c1NC(C(=O)O)C1CC=CC21 (centres undefined),4,-12,-76*,79*,63*,96*,57*,90*
CC(C)C(=O)NNC(=O)c1cc2sccc2s1,2,9,.,-2,-7,-1,.,.
O=C(N/N=C/c1ccc(Br)cc1)c1ccc(NC(=O)c2ccccc2)cc1,.,-6,.,.,.,.,.,.
Cc1ccc(Oc2c(CO)c(-c3ccccc3)nn2C)cc1,9,-1,1,2,-1,48*,2,1
Nc1ccc(-c2c3ccc(=O)cc-3oc3cc(O)ccc23)cc1C(=O)O,64*,-117,?,106*,.,118*,104*,112*
COC(=O)CN(c1ccccc1)S(=O)(=O)c1ccc(F)cc1,0,-3,1,2,-4,+,8,10
CN1Cc2sc(N)c(C#N)c2CC1(C)C,24,-17,-23,61*,4,59*,22,13
CCN(CC)c1ccc2cc(-c3nc4ccccc4[nH]3)c(=O)oc2c1,42*,-193,?,81*,45,76*,89*,105*
O=C1NC(=O)/C(=C\c2ccc(O)cc2O)S1,-12,3,-21,31*,34,50*,94*,133*
CN(C)CCCNc1c2ccccc2nc2ccccc12,-1,9,3,14,.,7,.,.
O=C(O)c1cc(O)ccc1N=Nc1ccccc1,-1,7,1,2,1,1,.,.
CN1C(=O)c2cccc3c(N(C)C)ccc(c23)C1=O,10,-57,-14,75*,.,89*,31*,33
O=C(O)c1cc(O)c2c(c1)C(=O)c1cc(O)cc(O)c1C2=O,6,14,-16,23,4,41*,21,34
Cc1ccc(NC(=O)CN(CCc2ccccc2)S(C)(=O)=O)cc1,.,-23,2,.,.,.,.,.
CCOc1ccc(C2OC34CCCCC3C(C#N)(C#N)C2(C#N)C(=N)O4)cc1OC (centres undefined),130*,34*,-29*,143*,0,167*,107*,133*
Cc1ccc(C)n1-c1sc2c(c1C(=O)O)CCCC2,-6,-6,-1,20,3,70*,17,49*
COCCN(C(=O)CSc1nc(-c2ccccc2)cn1N)c1c(N)n(Cc2ccccc2)c(=O)[nH]c1=O,7,-7,0,-1,.,3,.,.
N#C/C(=C\c1ccc(O)c(O)c1)C(=O)NCCc1ccccc1,3,-9,.,4,.,42*,31*,45*
O=C1C(NS(=O)(=O)c2ccccc2)=C(N2CCN(c3ccc(F)cc3)CC2)C(=O)c2ccccc21,5,-2,-1,10,15,6,.,.
Cc1ccc(SCCNC(=O)/C=C/c2ccc(Cl)cc2)cc1,0,5,-1,7,-31,54*,24,34
N=C1/C(=C\c2ccc(-c3cccc(C(=O)O)c3)o2)C(=O)N=C2SC=C(c3ccccc3)N12,-26,-65,1,0,82*,41*,10,35
CCCN(C(=O)Cc1coc2cc(OC)ccc12)C1CCS(=O)(=O)C1 (centres undefined),3,-10,.,.,.,.,.,.

# Bioassay records as filed in PubChem.
